In PubChem BioAssay AID2435 (The Scripps Research Institute Molecular Screening Center, 2010) one finds activation data, which are given here for 90 molecules.

In all, about 320,000 compounds went through this assay and about 1,000 (0.31%) were called active.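 The calls were made as follows: active = activation above the mean of all tested compounds plus 3 SD, cutoff set per screening run (cut at about 20% in these data); inactive = the rest.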 The full list was thinned out, with actives kept by preference.

Sequence of Oxytocin receptor (Homo sapiens) (P30559 whole entry, looked up): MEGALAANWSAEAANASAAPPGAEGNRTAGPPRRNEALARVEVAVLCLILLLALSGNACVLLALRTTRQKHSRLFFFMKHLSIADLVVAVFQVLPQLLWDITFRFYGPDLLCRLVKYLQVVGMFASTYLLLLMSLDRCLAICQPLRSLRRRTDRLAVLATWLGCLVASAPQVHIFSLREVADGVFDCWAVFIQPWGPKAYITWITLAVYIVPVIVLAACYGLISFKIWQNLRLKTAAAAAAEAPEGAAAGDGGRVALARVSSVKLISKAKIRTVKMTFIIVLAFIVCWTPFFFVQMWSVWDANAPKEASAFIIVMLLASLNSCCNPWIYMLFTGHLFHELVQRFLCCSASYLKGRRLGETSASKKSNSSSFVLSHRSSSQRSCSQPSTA

The test concerns the target Oxytocin receptor (Homo sapiens) (UniProt P30559). The experiment in a line: human OXTR agonists, primary screen, fluorescence, CHO-OTR cells, Fluo-8 calcium (AID 2435).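 Also: peak over basal fluorescence ratio from a 100 s FLIPR kinetic read.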 The note with it: Fluo-8 calcium fluorescence, at 3 µM, active compounds read high, normalized: DMSO 0%, oxytocin 100%.
As for `Cc1ccc(O)c(NC(=O)COc2cc(C)ccc2C)c1`, the activation is 0.92% (inactive).
As for `CCCCCCCCCCCCN1C(=O)CSC1c1cccnc1` (stereo not given), the activation was -0.53% (inactive).
In the case of `COc1cc(NC(=O)NCC2CCN(Cc3ccc(C)cc3)CC2)cc(OC)c1OC` it was 1.34% (inactive); in that of `S=C(NCC1COc2ccccc2O1)Nc1ccc(Br)cc1` (stereo not given), 6.93% (inactive).
Consider `O=C(O)/C=C/c1ccc(OCCCF)cc1`, for which the activation was 0.01% (inactive).
The value for `O=c1c2ccccc2nc2n1C(CSCc1ccccc1)CS2` (stereo not given) was 0.87% (inactive).
The value for `CCOc1ccc(S(=O)(=O)Nc2ccc(S(=O)(=O)Nc3cc(OC)ccc3OC)cc2)cc1` was 5.31% (inactive); that for `Cc1ccccc1CSc1nnc(-c2ccccc2)c(=O)[nH]1` was 0.69% (inactive).
In the case of `COc1ccc(C(=O)NNC(=S)NC(=O)c2ccccc2)cc1` it was 55% (active); in that of `CC(=O)c1ccc(NC(=O)c2sc3nc4n(c(=O)c3c2C)CCCCC4)cc1`, 7.14% (inactive).
Regarding `Cn1c(=O)c(=O)n(C)c2cc(S(=O)(=O)CCC(=O)N3CCCCC3)ccc21`, the activation was -0.07% (inactive).
The value for `Cc1cc(S(=O)(=O)c2cc3ccc(O)c(C)c3oc2=O)ccc1F` was 20.6% (active); that for `NC(=O)C1CCN(C(=O)c2cn(-c3ccccc3)nc2-c2cccnc2)CC1` was 1.05% (inactive).
In the case of `CCOC(=O)/C=c1\s/c(=C\c2ccc(C#N)cc2)c(=O)n1CC(=O)Nc1cccc(C)c1C`, the activation is 0.18% (inactive).
In the case of `CC1(C)Oc2ccc3ccc(=O)oc3c2/C(=N/O)C1=O` it was -0.3% (inactive).
In the case of `COc1ccc(Cn2c(O)c(/C=C3/C=CC=N3)c(=O)[nH]c2=O)cc1` it was -0.07% (inactive); in that of `O=C(NCc1ccncc1)C(=O)NCC1OCCN1S(=O)(=O)c1ccc(Br)cc1` (stereo not given), 0.38% (inactive); in that of `COc1ccc(C(=O)NC(=S)NNC(=O)CCc2ccccc2)cc1`, 46% (active).
For the molecule `CC1CCN(CCC(=O)Nc2ccccc2)CC1`, the activation is -0.16% (inactive).
As to `CCOC(=O)Cn1c(-c2cccnc2Cl)nc2ccccc21`, the activation was 0.33% (inactive).
In the case of `CC1CN(S(=O)(=O)c2ccc(C(=O)NN3CCN(C)CC3)cc2)CC(C)O1` (stereo not given) it was 0.04% (inactive); in that of `COc1ccc(S(=O)(=O)NCCc2c[nH]c3ccccc23)cc1OC`, 4.77% (inactive).
In the case of `Cc1nn(C)cc1C(=O)c1ccccc1` it was -1.25% (inactive); in that of `COc1ccccc1NC(=O)CCCc1c[nH]c2ccccc12`, -0.34% (inactive).
In the case of `CCOC(=O)N1CCN(CCC(=O)Nc2ccccc2)CC1` it was -0.17% (inactive).
Regarding `COc1ccc(C2C=C(c3ccc(Br)cc3)Nc3nc(NS(C)(=O)=O)nn32)cc1` (stereo not given), the activation was 20.5% (active).
Regarding `C=CCN(C(=O)Nc1ccc2oc(C)nc2c1)c1ccccc1`, the activation was -0.77% (inactive).
In the case of `CCCCCCCCCCOC(=O)Cn1c(COc2ccc(C)cc2)[n+](C)c2ccccc21` it was -1.93% (inactive).
The value for `CC(CO)(CO)NC(=O)c1ccc(=O)[nH]n1` was 45.8% (active); that for `CC(C)(c1ccccc1)c1ccc(OCCN2CCCC2)cc1` was 16% (inactive).
In the case of `CCCc1cc(=O)[nH]c(SCC(=O)N2CCN(S(=O)(=O)c3ccc(C)cc3C)CC2)n1` it was -1.06% (inactive); in that of `COc1cc(OC)cc(C(=O)NCC(=O)OCC(=O)NC(C)CCc2ccccc2)c1` (stereo not given), -0.13% (inactive); in that of `COc1ccccc1OCCNCC(O)COc1cccc2[nH]c3ccccc3c12` (stereo not given), 20.7% (active).
As for `COc1ccc(CN2C(=O)CC(Cc3ccc(C)cc3)C2=O)cc1OC` (stereo not given), the activation is -1.49% (inactive).
In the case of `CCN(CC)c1ccc2oc(=O)c(C)nc2c1` it was 38% (active).
In the case of `O=C(NCCCc1ccccc1)C(=O)NCC1OCCN1S(=O)(=O)c1ccccc1` (stereo not given) it was -0.3% (inactive); in that of `COC(=O)Cc1cc(=O)oc2c(C)c(O)ccc12`, 3.75% (inactive); in that of `CC(=O)Nc1ccccc1Sc1ccc2c3c(cccc13)C(=O)N(c1ccc(C)cc1)C2=O`, -0.75% (inactive).
In the case of `Cn1c2ccccc2c(=O)c2c(O)cccc21` it was -1.89% (inactive).
For `CCOC(=O)N/N=C1\CC(C)S(=O)(=O)c2ccc(Cl)cc21` (stereo not given), the activation was -2.06% (inactive).
`Cc1ccc2c(c1)N(CC(=O)N1CCCc3ccccc31)C(=O)C(C)O2` (stereo not given): the activation is -1.51% (inactive).
In the case of `Cc1onc(-c2ccccc2)c1C(=O)Nc1ccccc1C#N` it was -1.5% (inactive); in that of `COC(=O)c1sc(-c2ccc(C(C)(C)C)cc2)cc1NC(=O)/C=C/C(=O)O`, 21.9% (active).
As to `C/C(=N/NS(=O)(=O)c1ccccc1)c1ccc(NC(=O)C(F)(F)F)cc1`, the activation is -0.88% (inactive).
Consider `COc1cccc2cc(S(=O)(=O)c3ccc(C)cc3)/c(=N/NS(=O)(=O)c3ccc(C)cc3)oc12`, for which the activation was -0.02% (inactive).
In the case of `CCc1ccc(-c2nn(-c3ccccc3)cc2CSC(=N)N)cc1` it was 24.2% (active).
Take `Cc1ccccc1NC(=S)NC(=O)Cc1ccc(Cl)cc1`: the activation is 28% (active).
For `CCOc1ccc(Cn2nnc(C(=O)Nc3ccc(OC)cc3OC)c2N)cc1`, the activation is 25.1% (active).
For the molecule `COc1ccc(Cl)cc1NC(=O)NCC1CCN(Cc2ccccc2F)CC1`, the activation is 19.8% (active).
In the case of `NC(=O)C1=C[C@@H](c2csc3ccccc23)C[C@@H](OCc2ccc(CO)cc2)O1` it was 5% (inactive).
In the case of `Cc1csc2nc(O)c(C(=O)NCCN3CCOCC3)c(=O)n12` it was 0.15% (inactive); in that of `CC(C)(c1ccccc1)c1ccc(OCCN)cc1`, 20.2% (active).
In the case of `NC(=O)C1=C[C@H](c2csc3ccccc23)C[C@H](OCc2ccc(CO)cc2)O1`, the activation is 25.9% (active).
In the case of `Cn1c2ccccc2c(=O)c2c(=O)n(Cc3ccco3)c(COc3ccccc3)nc21` it was 1.8% (inactive).
The value for `CSc1ncccc1C(=O)Nc1cccc(S(=O)(=O)N2CCOCC2)c1` was 3.66% (inactive).
In the case of `N#CCCN(C(=O)COC(=O)c1ccc2c(c1)OCCO2)c1ccccc1` it was 1.54% (inactive); in that of `CCCC(=O)NC(=S)Nc1ccc(CN2CCOCC2)cc1`, 1% (inactive); in that of `Oc1ccc2ccc3cccc[n+]3c2c1`, 65.3% (active).
Consider `c1ccc(-c2cc3c(NCC4COc5ccccc5O4)ncnc3s2)cc1` (stereo not given), for which the activation is -2.32% (inactive).
Regarding `Cc1c(Br)c([N+](=O)[O-])nn1CC(=O)Nc1sc2c(c1C(=O)OC(C)C)CCC(C)C2` (stereo not given), the activation is 0.81% (inactive).
The value for `CCOc1cc(/C=C(\C#N)c2nc(-c3cccs3)c(NC(C)=O)s2)ccc1O` was 23.4% (active).
As for `C#CCOCCOCCOCCNc1nc(N2CCN(C(=O)C([C@@H](C)CC)n3cc(C(N)COC(=O)C(F)(F)F)nn3)CC2)nc(N2CCN(C(=O)[C@H](Cc3ccc(O)cc3)n3cc(C(N)[C@H](C)CC)nn3)CC2)n1` (stereo not given in full), the activation is 0.32% (inactive).
The value for `CC1=CC(C)(C)NC(=S)N1c1ccccc1` was -0.69% (inactive); that for `O=C(Cn1c(-c2ccc(Cl)cc2)noc1=O)N1CCN(c2ccccc2F)CC1` was 2.36% (inactive); that for `Cc1cccc(NC(=O)C(C)N2C(=O)C3C4CC(C(Br)C4Br)C3C2=O)c1` (stereo not given) was 8.44% (inactive).
The value for `COCCn1c(N)c(NCc2ccccc2)c(=O)[nH]c1=O` was 0.2% (inactive).
In the case of `COc1cc(/C=C(\C#N)c2nc3c(s2)CC(C)CC3)ccc1O` (stereo not given) it was 12.7% (inactive); in that of `CCCn1nc(C(=O)N2CCCc3ccccc32)c2ccccc2c1=O`, -1.8% (inactive).
Regarding `Cc1ccc(CNC(=O)c2ccc3c(c2)S(=O)(=O)c2ccccc2C3=O)cc1`, the activation is -0.21% (inactive).
In the case of `Cc1ccccc1CCNC(=O)C1CCC(=O)N(Cc2ccc(Cl)cc2)C1` (stereo not given) it was -1.42% (inactive); in that of `Cc1ccc(S(=O)(=O)N2CCN(C(=O)Cc3sc(C)nc3-c3ccc(F)cc3)CC2)c(C)c1`, -2.3% (inactive).
In the case of `CN(C)CCCN(C(=O)c1ccc(S(=O)(=O)N2CCCc3ccccc32)cc1)c1nc2ccc(F)cc2s1`, the activation is 15.5% (inactive).
The value for `CCc1ccc(NC(=O)Cn2nnc(C(=O)NCc3ccc(OC)cc3)c2N)cc1` was 0.62% (inactive); that for `CCOC(=O)CN(C)S(=O)(=O)c1ccc(-c2cc(C(=O)OC)sc2C(F)(F)F)cc1` was 1.32% (inactive).
As to `CCOC(=O)Cn1c(=O)oc2cc(S(=O)(=O)N(C)Cc3ccco3)ccc21`, the activation was 1.29% (inactive).
Take `CCc1ccc(C2N3CC4([N+](=O)[O-])CN2CC([N+](=O)[O-])(C3)C4(C)C)cc1` (stereo not given): the activation is -1.26% (inactive).
Regarding `C=CCSc1nc(N)cc(=O)[nH]1`, the activation is 0.06% (inactive).
The value for `CCN(CC)c1ccc(C(=O)Nn2c(C)nc3ccccc3c2=O)cc1` was 3.66% (inactive); that for `COc1cc(C(CCN2CCN(c3ccccc3)CC2)c2c(OC)cc(OC)c3ccc(=O)oc23)cc(OC)c1OC` (stereo not given) was 22.2% (active); that for `COc1ccc(C(=O)NC2CCN(C(=S)NCCc3ccccc3)CC2)cc1` was -0.97% (inactive).
The value for `CCOc1cc(-c2cc(-c3ccc(NC(C)=O)cc3)nc(N)c2C#N)ccc1O` was 1.58% (inactive).
In the case of `COCCC(=O)Nc1ccc2c(c1)CN(C(=O)CCOC)CC2` it was 0.4% (inactive); in that of `COc1cc(NC(=O)CSC(=S)N2CCCC2)c(OC)cc1Cl`, -1.55% (inactive); in that of `Nc1ncnc2c1ncn2[C@@H]1O[C@H](CNCc2cccn2-c2nccs2)[C@@H](O)[C@H]1O`, -0.14% (inactive).
In the case of `O=C(CCc1ccccc1)Nc1ncc([N+](=O)[O-])s1`, the activation was 12.4% (inactive).
As to `O=C(CN1C(=O)NC2(CCCCC2)C1=O)NCCc1c[nH]c2ccccc12`, the activation was 0.26% (inactive).
As to `COc1ccc(CCC(=O)c2ccc(OC)cc2)cc1`, the activation is -2.31% (inactive).
In the case of `Cc1ccc2oc(=O)c3cnn(CC(=O)N(Cc4ccco4)C4CCCCC4)c3c2c1` it was -1.36% (inactive); in that of `CN(C)CC(O)COc1ccc(C(C)(C)c2ccc(OCC(O)CN(C)C)cc2)cc1` (stereo not given), 1.29% (inactive); in that of `COc1ccc(C(=O)NC(=S)NC2CCCCC2)cc1`, -1.13% (inactive).
